Data as given in PubChem BioAssay (NCI).
This is part of a sample that, as a whole, favours compounds with a hit. Of some 83,000 tested, about 20% had one in any assay.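 96-well plates, one dose, 48 hours. Percent growth reported; active if below 10.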 The source made the active and inactive calls.

How the values were obtained:
Assay in all cases: NCI-60 one-dose screen, 48 h (100 = growth as untreated, 0 = no growth, -100 = all killed)
Conditions in all cases: 10 µM unless noted
[1] = tested on: HCT-15 colon
[2] = tested on: HT29 colon
[3] = tested on: SNB-75 CNS
[4] = tested on: SNB-19 CNS
[5] = tested on: U251 CNS
[6] = tested on: PC-3 prostate
[7] = tested on: SK-MEL-5 melanoma
[8] = tested on: UACC-62 melanoma
[9] = tested on: LOX IMVI melanoma
[10] = tested on: SK-MEL-28 melanoma
[11] = tested on: SK-MEL-2 melanoma
[12] = tested on: EKVX NSCLC
[13] = tested on: SN12C renal
[14] = tested on: UO-31 renal
[15] = tested on: ACHN renal
[16] = tested on: CAKI-1 renal
[17] = tested on: A498 renal
[18] = tested on: CCRF-CEM leukemia
[19] = tested on: MOLT-4 leukemia
[20] = tested on: TK-10 renal

Measured: growth

COc1cccc2c1CN(C(=O)c1ccc(O)c(C(=O)N3Cc4ccc(OCCC[P+](c5ccccc5)(c5ccccc5)c5ccccc5)cc4C3)c1)C2
inactive: [1] 102% | [2] 100% | [3] 80.9% | [4] 28.3% | [5] 53.6% | [6] 71.7% | [7] 35.7% | [8] 44.4% | [9] 42.7% | [10] 63.2% | [11] 61.5% | [12] 52.4% | [13] 90.4% | [14] 77.3% | [15] 96.6% | [16] 82.3% | [17] 107% | [18] 71.1% | [19] 93.6%

CC(=O)c1cc(C(=O)c2ccc(Br)cc2)n2cc(C)cc(C)c12
inactive: [1] 74.6% | [2] 94.9% | [3] 89.8% | [4] 90.5% | [5] 101% | [6] 87.1% | [7] 66.3% | [8] 82.6% | [9] 86.3% | [10] 92.4% | [11] 102% | [12] 71.7% | [13] 90.8% | [14] 84.8% | [20] 103% | [15] 98.9% | [17] 76.8% | [18] 97% | [19] 87%

COc1ccc(C(=O)c2c(N)c(C#N)cn2-c2ccccc2OC)cc1
active: [2] 6.81% | [7] 6.34% | [17] 7.39%
inactive: [1] 26% | [3] 29.3% | [4] 29.8% | [5] 34.2% | [6] 36.2% | [8] 23.3% | [9] 23.8% | [10] 59.2% | [11] 45.3% | [12] 48.2% | [13] 45.1% | [14] 47.9% | [20] 83.2% | [15] 46.7% | [18] 19.9% | [19] 30.5%

O=C(O)c1ccc(-n2cc(CNc3cc(F)c(F)c(F)c3)c(-c3ccc(F)cc3)n2)cc1
inactive: [1] 68.1% | [2] 108% | [3] 100% | [4] 95.3% | [5] 97.8% | [6] 79.2% | [7] 81.2% | [8] 64.9% | [9] 105% | [10] 85.9% | [11] 78.7% | [12] 85.6% | [13] 91.9% | [14] 77.4% | [20] 150% | [15] 71.4% | [17] 97.6% | [18] 82.7% | [19] 74.2%

C#C[C@]1(O)CC[C@H]2[C@@H]3CC=C4c5sc(-c6ccc(C)cc6)nc5CC[C@]4(C)[C@H]3CC[C@@]21C
inactive: [2] 98% | [4] 10.9% | [12] 54% | [13] 59% | [15] 21.5% | [17] 113%
active: [1] -2.81% | [3] -8.57% | [5] 8.46% | [6] -19.9% | [7] -75.7% | [8] 2.15% | [9] -60.8% | [10] -57.2% | [11] -2.55% | [14] -7.05% | [16] 8.16% | [18] 6.48% | [19] -2.14%

O=C(CSc1nc2ccccc2c(=O)n1-c1ccc(Cl)cc1)N/N=C/c1ccc(N2CCCCC2)cc1
inactive: [1] 67.8% | [2] 60.9% | [3] 79.9% | [4] 43.2% | [5] 50.6% | [6] 78.6% | [7] 97.9% | [8] 73.5% | [9] 43.5% | [10] 84.8% | [11] 99.5% | [12] 82.1% | [13] 62.4% | [14] 53% | [20] 103% | [15] 17.4% | [17] 78.5% | [18] 87% | [19] 92%

O=C(NNc1nc2cc(F)c(F)cc2n2cccc12)c1cnccn1
inactive: [1] 13.9% | [2] 36.8% | [3] 54.7% | [4] 31.5% | [5] 26.4% | [6] 29.4% | [7] 29.3% | [8] 22.2% | [9] 11.4% | [10] 36% | [11] 46.2% | [12] 17% | [13] 39% | [14] 23.3% | [20] 49.3% | [15] 17.6% | [17] 43.6% | [18] 14.4%
active: [19] 7.98%

CCOc1ccccc1NC1=C(Cl)C(=O)c2nc(C)ccc2C1=O
active: [1] -76.6% | [6] 4.34% | [7] -97.8% | [8] -29.1% | [9] -82.2% | [11] -15.7% | [12] -2.24% | [13] -51% | [14] -93% | [15] -99.1% | [18] -6.33% | [19] -24.9%
inactive: [2] 20% | [3] 101% | [4] 46.5% | [5] 37.9% | [10] 14.6% | [20] 124% | [17] 78.8%

Cn1cc(CNc2nc3ccc(OC/C(=C/F)CN)cc3o2)ccc1=O
inactive: [1] 103% | [2] 111% | [3] 110% | [4] 98% | [5] 106% | [6] 107% | [7] 104% | [8] 95.1% | [9] 98.2% | [10] 99.4% | [11] 114% | [12] 98.4% | [13] 99.8% | [14] 93.1% | [15] 105% | [16] 91% | [17] 102% | [18] 107% | [19] 104%

C=C1CC[C@@H]2[C@]3(C)COC(c4ccccc4)O[C@@H]3CC[C@@]2(C)[C@@H]1C/C=C1/C(=O)OC[C@H]1O (some centres not stated)
active: [18] 9.03%
inactive: [1] 65.5% | [2] 54.8% | [3] 100% | [4] 97% | [5] 64.2% | [6] 82.4% | [7] 94.7% | [8] 85.7% | [9] 33.8% | [10] 107% | [11] 93.3% | [12] 100% | [13] 79.9% | [14] 75.7% | [15] 100% | [16] 83.7% | [17] 109% | [19] 84%

CC(C)(C)n1cc(-c2ccnc(NCCCNS(=O)(=O)c3cccc(F)c3)n2)c(-c2ccc(Cl)c(O)c2)n1
inactive: [1] 89.6% | [2] 94.8% | [3] 110% | [4] 103% | [5] 106% | [6] 67.5% | [7] 95.5% | [8] 89.5% | [9] 96.4% | [10] 95.4% | [12] 80.5% | [13] 90.9% | [14] 101% | [20] 152% | [15] 97% | [16] 95.8% | [17] 91.4% | [18] 71.4% | [19] 77.4%

Nc1cc(-c2c[nH]c3ccc(Br)cc23)nc2cc(-c3c[nH]c4ccc(Br)cc34)nn12
active: [1] 2.64% | [2] -33.8% | [5] -47.8% | [9] -52.8% | [15] 7.87% | [17] 7.08% | [18] 7.39% | [19] -3.94%
inactive: [3] 41.9% | [4] 41.2% | [6] 14.5% | [7] 36.7% | [8] 11.6% | [10] 49.9% | [12] 31.7% | [13] 26.8% | [14] 41.3% | [20] 35.7% | [16] 21.1%

CC(C)c1ccc(NCc2cn(-c3ccc(C(=O)O)cc3)nc2-c2cc(C(F)(F)F)cc(C(F)(F)F)c2)cc1
inactive: [1] 73.7% | [2] 80.9% | [3] 89% | [4] 83.8% | [5] 86.2% | [6] 70.4% | [7] 96% | [8] 81.9% | [9] 91.9% | [10] 93.3% | [12] 79.2% | [13] 85.9% | [14] 78.6% | [20] 118% | [15] 92.6% | [16] 63.7% | [17] 90% | [18] 74.8% | [19] 71.6%

Cn1ccnc1C(=O)/C=C/c1ccc(CNC(=O)c2ccc(F)cc2)cc1
inactive: [2] 10.2% | [3] 60.6% | [4] 15.6% | [5] 17.7% | [6] 23.5% | [7] 72.8% | [8] 43.2% | [10] 80.5% | [11] 105% | [12] 53.5% | [13] 20% | [14] 34.9% | [15] 43.4% | [16] 48% | [17] 63.7% | [18] 12.8%
active: [1] 8.09% | [9] -1.32% | [19] 9.84%

Cc1c(F)cc(C(N)=O)cc1NCC(=O)Nc1ccc([N+](=O)[O-])cc1
inactive: [1] 94% | [2] 105% | [3] 47.2% | [4] 98.5% | [5] 109% | [6] 89.5% | [7] 95.7% | [8] 84.2% | [9] 84.1% | [10] 103% | [11] 96.3% | [12] 61.4% | [13] 73.2% | [14] 56.7% | [15] 92.9% | [16] 62.3% | [17] 22.9% | [19] 105%

Cc1c(Cl)cccc1S(=O)(=O)Nc1ccc2c(c1)C(=O)N(C1CCC(=O)NC1=O)C2=O (configuration not stated)
active: [19] 3.6%
inactive: [1] 24% | [2] 105% | [3] 77.4% | [4] 82.9% | [5] 95.6% | [6] 95.4% | [7] 100% | [8] 98.4% | [9] 122% | [10] 97.8% | [11] 107% | [12] 91.2% | [13] 89.4% | [14] 44% | [15] 108% | [17] 91.1% | [18] 25.5%
